PubChem BioAssay (NCATS)
Inconclusive results are not listed. The source made the active and inactive calls. Calls come from the whole dose curve; as a rule, active = well fitted curve in the direction sought with a large enough effect; inconclusive = small, poorly fitted or top-dose-only effect, or another doubt; inactive = no such curve, though single readings can be large; an effect the other way counts as inactive or inconclusive.

Assays:
NIH3T3 [1] = assay: Cytotoxic Profiling of Annotated Libraries Using Quantitative High-Throughput Screening (AID 1296008); details: Five cell lines viability, CellTiter-Glo ATP luminescence, 48-72 h; hits give low values; note: nearly all actives have a fitted effect of over 60% in size
Method in brief: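 Cytotoxicity was measured as CellTiter-Glo ATP luminescence, read after 10 min at room temperature. Compound treatment of the cells lasted 48 or 72 hr at 37 degrees Celsius in a qHTS format.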

HACAT = assay: qHTS assay to identify novel small-molecules to repurpose for Merkel cell carcinoma treatment (AID 1296009); details: MCC and control cell lines, CellTiter-Glo viability, 72 h; at 44.8 µM (top of the series) unless noted; note: nearly all actives have a fitted effect of over 60% in size
Method in brief: (§1)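 72 hr, 37 degree celsius; NPC 8-pt / MIPE 11-pt dose response; compound pinned in DMSO; CellTiter-Glo, 10 min RT, luminescence; normalized to no-cell and DMSO controls.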

MCC-13 = assay: as above; details: MCC and control cell lines, CellTiter-Glo viability, 72 h; series mostly up to 46 µM
Method in brief: as §1

MCC-26 = assay: as above; details: MCC and control cell lines, CellTiter-Glo viability, 72 h; series mostly up to 46 µM
Method in brief: as §1

MKL-1 = assay: as above; details: MCC and control cell lines, CellTiter-Glo viability, 72 h; series mostly up to 46 µM
Method in brief: as §1

MKL-2 = assay: as above; details: MCC and control cell lines, CellTiter-Glo viability, 72 h; series mostly up to 46 µM
Method in brief: as §1

UISO = assay: as above; details: MCC and control cell lines, CellTiter-Glo viability, 72 h; series mostly up to 46 µM
Method in brief: as §1

WaGa = assay: as above; details: MCC and control cell lines, CellTiter-Glo viability, 72 h; series mostly up to 46 µM
Method in brief: as §1

C33A = assay: Primary qHTS to identify gynecologic anti-cancer compounds using libraries of approved drugs and bioactive compounds (AID 1345084); details: Gynecologic cancer cell panel viability, ATPlite luminescence, 48 h; series mostly up to 57.5 µM; note: nearly all actives have a fitted effect of over 55% in size
Method in brief: (§2)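 In this quantitative HTS, cell killing is estimated from loss of ATP-dependent luciferase light. Cells see five compound concentrations over a 48 h exposure.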

CAOV3 = assay: as above; details: Gynecologic cancer cell panel viability, ATPlite luminescence, 48 h; series mostly up to 57.5 µM
Method in brief: as §2

CASKI = assay: as above; details: Gynecologic cancer cell panel viability, ATPlite luminescence, 48 h; series mostly up to 57.5 µM
Method in brief: as §2

HeLa = assay: as above; details: Gynecologic cancer cell panel viability, ATPlite luminescence, 48 h; series mostly up to 57.5 µM
Method in brief: as §2

Hek293T [2] = assay: as above; details: Gynecologic cancer cell panel viability, ATPlite luminescence, 48 h, control line for the selectivity index; series mostly up to 57.5 µM
Method in brief: as §2

JEG-3 = assay: as above; details: Gynecologic cancer cell panel viability, ATPlite luminescence, 48 h; series mostly up to 57.5 µM
Method in brief: as §2

OV90 = assay: as above; details: Gynecologic cancer cell panel viability, ATPlite luminescence, 48 h; series mostly up to 57.5 µM
Method in brief: as §2

PA-1 = assay: as above; details: Gynecologic cancer cell panel viability, ATPlite luminescence, 48 h; series mostly up to 57.5 µM
Method in brief: as §2

SKOV3 = assay: as above; details: Gynecologic cancer cell panel viability, ATPlite luminescence, 48 h; series mostly up to 57.5 µM
Method in brief: as §2

Es-2 = assay: as above; details: Gynecologic cancer cell panel viability, ATPlite luminescence, 48 h; series mostly up to 57.5 µM
Method in brief: as §2

NIH3T3 [3] = assay: qHTS assay to identify novel small-molecules to repurpose for Merkel cell carcinoma treatment (AID 1296009); details: MCC and control cell lines, CellTiter-Glo viability, 72 h; at 44.8 µM (top of the series) unless noted; note: nearly all actives have a fitted effect of over 60% in size
Method in brief: as §1

HEK293T [4] = assay: as above; details: MCC and control cell lines, CellTiter-Glo viability, 72 h; at 44.8 µM (top of the series) unless noted
Method in brief: as §1
% is set by controls: 0 for no effect and ±100 for the full control effect.

COCC(=O)Nc1c(I)c(C(=O)NCC(O)CO)c(I)c(C(=O)N(C)CC(O)CO)c1I (centres undefined)
inactive: max response (NIH3T3 [1]) 1.05% | outcome (HACAT) | outcome (MCC-13) | outcome (MCC-26) | outcome (MKL-1) | outcome (MKL-2) | outcome (UISO) | outcome (WaGa) | outcome (C33A) | outcome (CAOV3) | outcome (CASKI) | outcome (HeLa) | outcome (Hek293T [2]) | outcome (JEG-3) | Potency (OV90) | outcome (PA-1) | outcome (SKOV3)

CC(=O)N[C@@H](Cc1ccc(O)cc1)C(=O)O
inactive: max response (NIH3T3 [1]) -2.52% | outcome (HACAT) | outcome (MCC-13) | outcome (MCC-26) | outcome (MKL-1) | outcome (MKL-2) | outcome (UISO) | outcome (WaGa) | outcome (C33A) | outcome (CASKI) | outcome (Es-2) | outcome (HeLa) | outcome (Hek293T [2]) | outcome (JEG-3) | Potency (OV90) | outcome (PA-1) | outcome (SKOV3)

COc1ccc(C(=O)NCc2ccc(OCCN(C)C)cc2)cc1OC
inactive: max response (NIH3T3 [1]) -3.79% | outcome (HACAT) | outcome (MCC-13) | outcome (MCC-26) | outcome (MKL-1) | outcome (MKL-2) | outcome (UISO) | outcome (WaGa) | outcome (C33A) | outcome (CAOV3) | outcome (CASKI) | outcome (Es-2) | outcome (HeLa) | outcome (Hek293T [2]) | outcome (JEG-3) | Potency (OV90) | outcome (PA-1) | outcome (SKOV3)

CC1CCc2cc(F)cc3c(=O)c(C(=O)O)cn1c23 (centres undefined)
inactive: max response (NIH3T3 [1]) -1.98% | outcome (HACAT) | outcome (MCC-13) | outcome (MCC-26) | outcome (MKL-1) | outcome (MKL-2) | outcome (UISO) | outcome (WaGa) | outcome (C33A) | outcome (CASKI) | outcome (Es-2) | outcome (HeLa) | outcome (Hek293T [2]) | outcome (JEG-3) | Potency (OV90) | outcome (PA-1)

COc1ccccc1OC(=O)Oc1ccccc1OC
inactive: max response (NIH3T3 [1]) 0.277% | outcome (HACAT) | outcome (MCC-13) | outcome (MCC-26) | outcome (MKL-1) | outcome (MKL-2) | outcome (UISO) | outcome (WaGa) | outcome (C33A) | outcome (CAOV3) | outcome (CASKI) | outcome (Es-2) | outcome (HeLa) | outcome (Hek293T [2]) | outcome (JEG-3) | Potency (OV90) | outcome (PA-1) | outcome (SKOV3)

CCS(=O)(=O)CCn1c([N+](=O)[O-])cnc1C
inactive: max response (NIH3T3 [1]) -2.73% | outcome (HACAT) | outcome (MCC-13) | outcome (MCC-26) | outcome (MKL-1) | outcome (MKL-2) | outcome (UISO) | outcome (WaGa) | outcome (C33A) | outcome (Es-2) | outcome (HeLa) | outcome (Hek293T [2]) | outcome (JEG-3) | Potency (OV90) | outcome (PA-1) | outcome (SKOV3)

O=C(/C=C/c1ccc(O)c(O)c1)O[C@@H]1C[C@@](OC(=O)/C=C/c2ccc(O)c(O)c2)(C(=O)O)C[C@@H](O)[C@@H]1O
inactive: max response (NIH3T3 [1]) -0.0883% | outcome (HACAT) | outcome (MCC-13) | outcome (MCC-26) | outcome (MKL-1) | outcome (MKL-2) | outcome (UISO) | outcome (WaGa) | outcome (C33A) | outcome (CASKI) | outcome (Es-2) | outcome (HeLa) | outcome (Hek293T [2]) | outcome (JEG-3) | Potency (OV90) | outcome (PA-1) | outcome (SKOV3)

O=C(NCC(O)CO)c1c(I)c(C(=O)NCC(O)CO)c(I)c(N(CCO)C(=O)CO)c1I (centres undefined)
inactive: max response (NIH3T3 [1]) 2.96% | outcome (HACAT) | outcome (MCC-13) | outcome (MCC-26) | outcome (MKL-1) | outcome (MKL-2) | outcome (UISO) | outcome (WaGa) | outcome (C33A) | outcome (CASKI) | outcome (Es-2) | outcome (HeLa) | outcome (Hek293T [2]) | outcome (JEG-3) | Potency (OV90) | outcome (PA-1) | outcome (SKOV3)

CC[C@]12CCCN3CCc4c(n(c5ccccc45)[C@@](O)(C(=O)OC)C1)[C@@H]32
inactive: outcome (NIH3T3 [1]) | outcome (HACAT) | outcome (MCC-13) | outcome (MKL-1) | outcome (MKL-2) | outcome (NIH3T3 [3]) | outcome (UISO) | outcome (WaGa) | outcome (C33A) | outcome (CAOV3) | outcome (CASKI) | outcome (Es-2) | outcome (HeLa) | outcome (Hek293T [2]) | outcome (JEG-3) | Potency (OV90) | outcome (PA-1)

C=CCNC(N)=S
inactive: max response (NIH3T3 [1]) 4.81% | outcome (HACAT) | outcome (MCC-13) | outcome (MCC-26) | outcome (MKL-1) | outcome (MKL-2) | outcome (UISO) | outcome (WaGa) | outcome (C33A) | outcome (CAOV3) | outcome (CASKI) | outcome (Es-2) | outcome (HeLa) | outcome (Hek293T [2]) | outcome (JEG-3) | Potency (OV90) | outcome (PA-1) | outcome (SKOV3)

CCOc1cc(NC(C)=O)ccc1C(=O)OC
inactive: max response (NIH3T3 [1]) 0.0399% | outcome (HACAT) | outcome (MCC-13) | outcome (MCC-26) | outcome (MKL-1) | outcome (MKL-2) | outcome (UISO) | outcome (WaGa) | outcome (C33A) | outcome (CASKI) | outcome (Es-2) | outcome (HeLa) | outcome (Hek293T [2]) | outcome (JEG-3) | Potency (OV90) | outcome (PA-1) | outcome (SKOV3)

O=c1[nH]cnc2nc[nH]c12
inactive: max response (NIH3T3 [1]) -0.611% | outcome (HACAT) | outcome (MCC-13) | outcome (MCC-26) | outcome (MKL-1) | outcome (MKL-2) | outcome (UISO) | outcome (WaGa) | outcome (C33A) | outcome (CASKI) | outcome (Es-2) | outcome (HeLa) | outcome (Hek293T [2]) | outcome (JEG-3) | Potency (OV90) | outcome (PA-1) | outcome (SKOV3)

CC1(c2ccccc2)OC(C(=O)O)=CC1=O (centres undefined)
inactive: max response (NIH3T3 [1]) -3.39% | outcome (HACAT) | outcome (MCC-13) | outcome (MCC-26) | outcome (MKL-1) | outcome (MKL-2) | outcome (UISO) | outcome (WaGa) | outcome (C33A) | outcome (CASKI) | outcome (Es-2) | outcome (HeLa) | outcome (JEG-3) | Potency (OV90) | outcome (SKOV3)

CC(=O)[C@@]1(O)CC[C@H]2[C@@H]3C[C@H](C)C4=CC(=O)C=C[C@]4(C)[C@@]3(F)[C@@H](O)C[C@@]21C
inactive: max response (NIH3T3 [1]) 4.42% | outcome (HEK293T [4]) | outcome (MCC-13) | outcome (MCC-26) | outcome (MKL-1) | outcome (MKL-2) | outcome (UISO) | outcome (WaGa) | outcome (C33A) | outcome (CAOV3) | outcome (CASKI) | outcome (Es-2) | outcome (HeLa) | outcome (Hek293T [2]) | outcome (JEG-3) | Potency (OV90) | outcome (PA-1)

CC(=O)Oc1cccc(C)c1
inactive: max response (NIH3T3 [1]) -2.31% | outcome (HACAT) | outcome (MCC-13) | outcome (MKL-1) | outcome (MKL-2) | outcome (UISO) | outcome (WaGa) | outcome (C33A) | outcome (CAOV3) | outcome (CASKI) | outcome (Es-2) | outcome (HeLa) | outcome (Hek293T [2]) | outcome (JEG-3) | Potency (OV90) | outcome (PA-1) | outcome (SKOV3)
